Compound activity as filed in PubChem BioAssay.
A selection: hits, their analogues and other compounds. The true share with any hit is near 4.7%.
tim23-1 inh: growth inhibitors of tim23-1 mutant yeast, primary screen, luminescence, uHTS; AID 463212, 2010; inhibition, % at 20 µM; actives 1.3% (n = 330,000); S. cerevisiae tim23-1 growth, BacTiter-Glo luminescence, 24 h;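 active = growth inhibition of the mutant yeast at or above 50%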;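 also: temperature-sensitive mutant grown at 25 °C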
tim10-1 inh: growth inhibitors of tim10-1 mutant yeast, primary screen, luminescence, uHTS | S. cerevisiae tim10-1 ts strain growth, BacTiter-Glo, 24 h | actives 2.2% (n = 330,000) | inhibition, % at 20 µM;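 active = inhibition of at least 40%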;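 also: mutant grown at 25 °C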
SKKanGAS inh: S. pyogenes SKKanGAS growth inhibitors in kanamycin, primary screen, streptokinase expression inhibitor project, SKKanGAS strain, BacTiter-Glo luminescence; 6 h; inhibition, % at 7.5 µM; actives 1.3% (n = 300,000);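 active = mean replicate score, as percent of positive control median, at least 50; inconclusive = mean below 50 but one replicate at or above 50; inactive = mean and every replicate below 50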;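 also: strain carries kanamycin resistance gene driven by streptokinase promoter and grows in 40 µg/ml kanamycin; loss of luminescence reflects streptokinase promoter inhibition or plain growth inhibition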
TIM10 inh: growth inhibitors of isogenic TIM10 control yeast, primary screen, counter-screen for tim10-1 yeast inhibitor project, luminescence, uHTS; actives 1.4% (n = 330,000); inhibition, % at 10 µM; S. cerevisiae TIM10 strain growth, BacTiter-Glo luminescence, 24 h;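 active = inhibition of 40% or more at the single tested concentration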;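 also: wild-type TIM10 isogenic control strain grown at permissive 25 °C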
EBI2 antag: EBI2 receptor antagonists, beta-arrestin recruitment, primary screen, cell-based, luminescence, 7a,25-OHC stimulation, uHTS; AID 651636, 2012; 7a,25-OHC stimulated; inhibition, % at 5 µM; actives 0.81% (n = 360,000); G-protein coupled receptor 183 (Homo sapiens), P32249; in the data active = inhibition above about 38%;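 also: enzyme fragment complementation signal reports receptor beta-arrestin coupling in cells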
Target sequence (P32249 whole entry, looked up, the tested form may be a part): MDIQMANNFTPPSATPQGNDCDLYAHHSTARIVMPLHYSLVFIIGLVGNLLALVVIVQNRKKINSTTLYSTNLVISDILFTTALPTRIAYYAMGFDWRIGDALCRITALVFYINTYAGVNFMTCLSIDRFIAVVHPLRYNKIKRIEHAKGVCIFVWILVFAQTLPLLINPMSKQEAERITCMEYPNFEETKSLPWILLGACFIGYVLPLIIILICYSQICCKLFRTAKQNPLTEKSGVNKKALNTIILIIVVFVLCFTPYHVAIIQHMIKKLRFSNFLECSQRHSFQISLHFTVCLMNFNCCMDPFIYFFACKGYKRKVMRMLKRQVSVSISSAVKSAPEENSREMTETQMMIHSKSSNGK
PfHsp90 yeast 2: growth inhibition of PfHsp90-expressing yeast, primary screen, antimalarial PfHsp90 inhibitor project, S. cerevisiae, BacTiter-Glo luminescence, single point, set 2 | BacTiter-Glo ATP, 48 h; yeast lacking PDR1 and PDR3 efflux regulators | inhibition, % at 9.4 µM | actives 0.32% (n = 310,000) | AID 504621, 2011;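 active = every replicate shows inhibition above about 80%, whatever the replicate mean, limit read from the data; inconclusive = mean inhibition reaches the set limit but some replicate falls short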
TIM10 conf: growth inhibitors of wild-type TIM10 yeast, confirmation, counter-screen for tim10-1 synthetic lethality project, single concentration, luminescence, S. cerevisiae; shares compounds with TIM10 inh; S. cerevisiae tim10 strain growth, BacTiter-Glo luminescence, 24 h; inhibition, % at 10 µM; actives 63% (n = 4,600);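 active = inhibition of yeast growth at or above a set limit in either of two replicates at 10 µM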; also: this counterscreen used the strain with wild-type TIM10
Hits are given with their value; 0 = inactive; ? = inconclusive; - = not tested or not shown.

SMILES | tim23-1 inh | tim10-1 inh | SKKanGAS inh | TIM10 inh | EBI2 antag | PfHsp90 yeast 2 | TIM10 conf
COC(=O)c1cccc(C(=O)N2CCCC(CCC(=O)N(C)CCc3ccccn3)C2)c1 (configuration not stated) | 0 | 0 | 0 | 0 | 0 | 0 | -
O=C(Oc1ccc2c(c1)OCO2)C12CC3CC(CC(C3)C1)C2 | 0 | 0 | 0 | 0 | 0 | 0 | -
Cc1cc(C)n(S(=O)(=O)c2ccc(F)cc2)n1 | 0 | 0 | 0 | 0 | 0 | 0 | -
N/C(=N\N=C/c1ccc(Br)cc1)N/N=C\c1ccc(Br)cc1 | 0 | 0 | ? | 0 | 0 | 0 | -
O=C(Cc1cccc2ccccc12)NN1C(=O)/C(=C\c2cccnc2)SC1=S | 0 | 0 | 0 | 0 | 0 | 0 | -
COC(=O)c1ccc(NC(=S)NC2CCc3ccccc32)cc1 (configuration not stated) | 0 | 0 | 0 | 47 | 0 | 0 | 31
COc1ccc(C(=O)CSc2nnc(-c3ccc(C)cc3)o2)cc1 | 0 | 0 | 0 | 0 | 0 | - | -
COc1ccc(N2CCC(CNC(=S)Nc3c(C)cc(C)cc3C)C2)cc1 (configuration not stated) | 0 | 0 | 0 | 40 | 0 | 0 | 56
Cc1ccc(C)c(S(=O)(=O)N/N=C2/CCCc3ccccc32)c1 | 0 | 0 | 0 | 0 | 0 | 0 | -
CCc1n[nH]c(=S)n1/N=C/c1c(C)nn(-c2ccccc2)c1Cl | 0 | 0 | 0 | 0 | 0 | 0 | -
O=C(COc1ccccc1)N=C1SC2CS(=O)(=O)CC2N1c1ccccc1 (configuration not stated) | 0 | 0 | 0 | 97 | 0 | 0 | 0
CCCOc1ccc(NC(=O)C2CC(=O)N/C(=N/N=C(C)/C=C/c3ccc(N(C)C)cc3)S2)cc1 (configuration not stated) | 0 | 0 | 0 | 0 | 0 | - | -
C=CCN(C(=O)CSc1nc2c(sc3ccccc32)c(=O)n1CCN(CC)CC)c1ccccc1 | 0 | 0 | 0 | 51 | 0 | 0 | 0
O=Cc1[nH]c2ccccc2c1N(C(=O)CCl)c1ccc([N+](=O)[O-])cc1 | 0 | 0 | 0 | 41 | 0 | 0 | 0
O=C1C(Cc2c[nH]c3ccccc23)NC(=S)N1C1CCCCC1 (configuration not stated) | 0 | 0 | - | 0 | 0 | 0 | -
C/C(CCC(C)C)=N\Nc1ccc(S(N)(=O)=O)cc1[N+](=O)[O-] | 0 | 0 | 0 | 75 | 0 | 0 | 0
CCOc1ccc(OCCSc2ccc(S(=O)(=O)N3CCN(C)CC3)cn2)cc1 | 0 | 0 | - | 46 | 0 | 0 | 52
COc1ccc(-c2cn[nH]c2-c2ccc(OCc3ccc(F)cc3)cc2O)cc1OC | 0 | 0 | 0 | 40.1 | 0 | 0 | 33.5
O=C(N/N=C/c1sc2ccccc2c1O)c1ccccc1 | 0 | 0 | 90 | 40 | 0 | 100 | 0
O=C(NCc1ccco1)c1ccc(Cn2c(=O)c3ccccc3n(Cc3ccc(Cl)cc3)c2=O)cc1 | 0 | 0 | 0 | 0 | 0 | - | -
O=C(Nc1cccc(O)c1)c1ccccc1 | 0 | 0 | 0 | 40.0 | 0 | 0 | 0
Nn1c(SCc2ccc(Br)cc2)nnc1-c1ccccn1 | 0 | 0 | 0 | 45.7 | 0 | 0 | 59.8
COc1ccc(N(CC(=O)N/N=C/c2cc(OC)ccc2OC)S(=O)(=O)c2ccccc2)cc1 | 0 | 0 | 0 | 55 | 0 | 0 | 0
COc1ccccc1CCNC(=O)C(=O)NCC1OCCN1S(=O)(=O)c1ccc2c(c1)OCCO2 (configuration not stated) | 0 | 0 | 0 | 0 | 0 | 0 | -
Cc1ccc(-c2cc(C(=O)Nc3ccc(S(=O)(=O)Nc4ncccn4)cc3)[nH]n2)c(O)c1C | 0 | 0 | 0 | 0 | 0 | 0 | -
SMILES | tim23-1 inh | tim10-1 inh | SKKanGAS inh | TIM10 inh | EBI2 antag | PfHsp90 yeast 2 | TIM10 conf
CC(C)c1ccc(S(=O)(=O)N2CCN(C(=O)C3=COCCO3)CC2)cc1 | 0 | 0 | - | 97 | 0 | 0 | 0
CCCCCCC(=O)NNC(=O)c1c(O)c2ccccc2n(CCC)c1=O | 0 | 0 | 92 | 46 | 0 | - | 0
CC(C)CC(=O)NC(=S)Nc1ccc(NC(=O)c2ccco2)cc1 | 0 | 0 | 0 | 46 | 0 | 0 | 0
COc1nccc(C(F)(F)F)c1C(=O)NC(=O)Nc1c(C)cccc1C | 0 | 0 | 0 | 40 | 0 | 0 | 0
CC(C)CC(=O)n1sc(NC(=O)c2ccccc2)nc1=O | 0 | 0 | 0 | 0 | 0 | 0 | -
CN(CCC#N)C(=O)COC(=O)c1ccc(CNS(=O)(=O)c2ccc(F)c(Cl)c2)cc1 | 0 | 0 | 0 | 0 | 0 | 0 | -
O=C(COc1cccc(NC(=O)c2ccccc2)c1)c1ccc(F)cc1 | 0 | 0 | 0 | 41.6 | 0 | 0 | 33.9
CCCOc1ncnc2c1[nH]c1ccccc12 | 0 | 0 | 0 | 48 | 0 | 0 | 31
COc1ccc(N(C(=O)c2cccnc2)S(=O)(=O)c2ccc(Cl)cc2)cc1 | 0 | 0 | 0 | 0 | 0 | - | -
O=C(CN(c1ccccc1)S(=O)(=O)c1ccccc1[N+](=O)[O-])NN=C1CCCCCCC1 | 0 | 0 | 0 | 0 | 0 | 0 | -
O=C(CSc1ncnc2ccccc12)c1ccc2c(c1)OCCO2 | 0 | 0 | 0 | 47 | 0 | 0 | 0
COC(=O)C1=C(C)N(c2ccc(C)cc2)/C(=C/c2cccs2)C1=O | 0 | 0 | 0 | 43 | 0 | - | 32
CC1(C(=O)Nc2cccc(OC(F)(F)F)c2)Cc2c(-c3ccc(C(N)=O)cc3)ccnc2O1 (configuration not stated) | - | - | - | - | 0 | - | -
O=C(O)C(CCC(C(=O)O)c1ccccc1)c1ccccc1 (configuration not stated) | - | - | - | - | 0 | 0 | -
Cc1noc(C)c1CSc1nc2sc3c(c2c(=O)n1C)CCCC3 | 0 | 0 | 0 | 0 | 0 | 0 | -
CN(c1ccc(OCC(=O)NCCc2ccccc2)cc1)S(=O)(=O)c1ccc(Cl)cc1 | 0 | 0 | 0 | 0 | 0 | - | -
c1ccc2[nH]c(NC3=NCCC3)nc2c1 | 0 | 0 | 0 | 41 | 0 | 0 | 0
Cc1ccc([N+](=O)[O-])cc1N=Nc1c(C)[nH]n(C(N)=S)c1=O | 0 | 0 | 0 | 43 | 0 | 0 | 34
O=C(c1ccc(Cl)c(Cl)c1)N1CCN(c2ccccn2)CC1 | 0 | 0 | 0 | 0 | 0 | 0 | -
COc1ccc(S(=O)(=O)N(Cc2nc3ccccc3c(=O)[nH]2)C2CCCC2)cc1 | 0 | 0 | 0 | 42 | 0 | 0 | 0
CCn1c(-c2csc3c2CCCC3)n[nH]c1=S | 0 | 0 | 0 | 0 | 0 | 0 | -
Nc1c(C(=O)Nc2ccc3c(c2)OCCO3)nnn1Cc1cccc(Cl)c1 | 0 | 0 | 0 | 0 | 0 | - | -
CNC(=S)N/N=C/c1c(C)nn(-c2ccc(F)cc2)c1Cl | 0 | 0 | 0 | 43 | 0 | - | 0
NC(c1csc(Nc2nccc(C(F)(F)F)n2)n1)C1CCCCC1 (configuration not stated) | - | - | - | - | 0 | - | -
Nc1nc2ccc(Cl)cc2cc1C(=O)NC1CC1 | - | - | - | - | 0 | - | -
COC(=O)C1=CN(c2cccc(OCc3ccccc3)c2)C(N)=C(C#N)C1c1cccc(F)c1 (configuration not stated) | - | - | - | - | 0 | - | -
